According to PubChem BioAssay (NCI):
The panel holds about 79,000 compounds, 15% with a hit somewhere; the sample as a whole holds those more often. Cut-off read from the data, not from the text of the source: active = growth inhibition above about 70%; inactive = the rest.

Experiments:
[1] = NCI Yeast Anticancer Drug Screen. Data for the wt1 strain (AID 149);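 note: 0% = growth of vehicle-treated wt1 cultures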; conditions: S. cerevisiae wt1 strain (SPY 50644) growth inhibition, stronger effect = higher value
In short: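 The wt1 strain was treated with compounds, and growth was compared with vehicle-treated cultures to give inhibition.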

[2] = NCI Yeast Anticancer Drug Screen. Data for the rad50EPP+ strain (AID 151);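 note: 0% = growth of vehicle-treated control cultures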; conditions: S. cerevisiae rad50 mutant strain, stronger effect = higher value
In short: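 Read-out is yeast growth inhibition relative to vehicle; cells used were the rad50EPP+ strain.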

[3] = NCI Yeast Anticancer Drug Screen. Data for the mgt1 strain (AID 153); conditions: S. cerevisiae mgt1 mutant growth inhibition, stronger effect = higher value
In short: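 Measured: inhibition of mgt1 yeast growth by compound, normalized to vehicle-treated cultures.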

[4] = NCI Yeast Anticancer Drug Screen. Data for the rad50 strain (AID 155);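 note: 0% = growth of vehicle-only cultures of the same strain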; conditions: S. cerevisiae rad50 strain growth inhibition, stronger effect = higher value
In short: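 Cells are treated with compound, grown, and their growth is then scored against vehicle-only cultures of the same repair-deficient yeast strain.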

[5] = NCI Yeast Anticancer Drug Screen. Data for the mec2-1 strain (AID 157); conditions: S. cerevisiae mec2-1 strain, stronger effect = higher value
In short: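 Using mec2-1 yeast: add compound, measure growth, express inhibition versus vehicle-treated cultures.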

[6] = NCI Yeast Anticancer Drug Screen. Data for the rad14 strain (AID 159);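 note: 0% = growth of vehicle-treated control cultures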; conditions: S. cerevisiae rad14 strain growth inhibition, stronger effect = higher value
In short: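 Readout: yeast growth inhibition, referenced to vehicle-only cultures. Strain bears a defined alteration in DNA damage repair.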

[7] = NCI Yeast Anticancer Drug Screen. Data for the sgs1 mgt1 strain (AID 161);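 note: 0% = growth of cultures given vehicle only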; conditions: S. cerevisiae sgs1 mgt1 strain, stronger effect = higher value
In short: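 This yeast growth screen uses a strain with defined DNA-repair lesions; compound-treated growth is compared with vehicle-treated growth.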

[8] = NCI Yeast Anticancer Drug Screen. Data for the CLN2oe strain (AID 163);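 note: 0% = growth of vehicle-only control cultures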; conditions: S. cerevisiae CLN2oe strain, stronger effect = higher value
In short: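 Whole-cell yeast growth assay. A strain engineered for altered cell-cycle control received compound, and inhibition relative to vehicle-treated cultures was recorded.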

[9] = NCI Yeast Anticancer Drug Screen. Data for the cln2 rad14 strain (AID 165);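 note: 0% = growth equal to vehicle treated cultures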; conditions: S. cerevisiae cln2 rad14 strain, stronger effect = higher value
In short: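 Yeast strain cln2 rad14, bearing defects in cell cycle control and DNA repair, serves as the test system; values reflect growth inhibition compared with vehicle.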

[10] = NCI Yeast Anticancer Drug Screen. Data for the bub3 strain (AID 167); conditions: S. cerevisiae bub3 mutant strain, stronger effect = higher value
In short: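 Part of a panel of yeast mutants defective in DNA damage repair or cell cycle regulation. Each strain is grown with compound, and inhibition is calculated relative to solvent-treated cultures.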

[11] = NCI Yeast Anticancer Drug Screen. Data for the mlh1 strain (AID 171);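 note: 0% = growth of vehicle-treated control cultures of the same strain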; conditions: S. cerevisiae mlh1 strain growth inhibition, stronger effect = higher value
In short: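 A yeast strain with a defined genetic lesion serves as the test organism. Cultures receive compound or vehicle, and growth is measured.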

[12] = NCI Yeast Anticancer Drug Screen. Data for the sgs1 strain (AID 173);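 note: 0% = growth of vehicle-only control cultures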; conditions: S. cerevisiae sgs1 mutant, stronger effect = higher value
In short: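 A genetically defined yeast mutant is incubated with the test compound, and its growth is compared to that of the same strain given vehicle.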

[13] = NCI Yeast Anticancer Drug Screen. Data for the mlh1 rad18 strain (AID 175); conditions: S. cerevisiae mlh1 rad18 strain growth inhibition, stronger effect = higher value
In short: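 Steps: expose repair-defective yeast to compound; measure growth; express inhibition against vehicle-treated controls.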

[14] = NCI Yeast Anticancer Drug Screen. Data for the rad18 strain (AID 177); conditions: S. cerevisiae rad18 mutant growth inhibition, stronger effect = higher value
In short: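 Measured value is growth inhibition of a yeast strain bearing a DNA repair alteration, referenced to vehicle-treated cells.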

[15] = at 5.0 µM (retest, dose inferred, filed as 0.5)
[16] = at 50.0 µM (retest, dose inferred, filed as 5.0)

Measured: growth inhibition

CCOC(=O)/C(O)=C(/C=N/C(=S)Nc1c(CC)cccc1CC)C(=O)OCC
inactive: [1]; at 1.2 µM -31% | [1]; at 3.7 µM -7% | [1]; at 11.0 µM 2% | [1]; at 33.0 µM 21% | [1]; at 100.0 µM 33% | [2]; at 1.2 µM -3% | [2]; at 3.7 µM -1% | [2]; at 11.0 µM -5% | [2]; at 33.0 µM -3% | [2]; at 100.0 µM -7% | [3]; at 1.2 µM -7% | [3]; at 3.7 µM -6% | [3]; at 11.0 µM 0% | [3]; at 33.0 µM 20% | [3]; at 100.0 µM 35% | [4]; at 1.2 µM -6% | [4]; at 3.7 µM -3% | [4]; [15] 7% | [4]; at 11.0 µM 11% | [4]; at 33.0 µM 36% | [4]; [16] 65% | [4]; at 50.0 µM 65.3% | [4]; at 100.0 µM 47% | [5]; at 1.2 µM -10% | [5]; at 3.7 µM -5% | [5]; [15] 3% | [5]; at 11.0 µM 10% | [5]; at 33.0 µM 27% | [5]; [16] 34% | [5]; at 50.0 µM 24.6% | [5]; at 100.0 µM 36% | [6]; at 1.2 µM -7% | [6]; at 3.7 µM -7% | [6]; at 11.0 µM -2% | [6]; at 33.0 µM 20% | [6]; at 100.0 µM 38% | [7]; [15] -4% | [7]; [16] 10% | [7]; at 50.0 µM 51.3% | [8]; at 1.2 µM -16% | [8]; at 3.7 µM -23% | [8]; at 11.0 µM -19% | [8]; at 33.0 µM -1% | [8]; at 100.0 µM 29% | [9]; [15] -1% | [9]; [16] 25% | [9]; at 50.0 µM 35.2% | [10]; at 1.2 µM -9% | [10]; at 3.7 µM -10% | [10]; [15] -20% | [10]; at 11.0 µM -5% | [10]; at 33.0 µM 12% | [10]; [16] 49% | [10]; at 50.0 µM 67% | [10]; at 100.0 µM 31% | [11]; at 1.2 µM -6% | [11]; at 3.7 µM -4% | [11]; at 11.0 µM 6% | [11]; at 33.0 µM 28% | [11]; at 100.0 µM 45% | [12]; at 1.2 µM -8% | [12]; at 3.7 µM 3% | [12]; at 11.0 µM 17% | [12]; at 33.0 µM 42% | [12]; at 100.0 µM 53% | [13]; [15] -8% | [13]; [16] 36% | [13]; at 50.0 µM 59.9% | [14]; at 1.2 µM -4% | [14]; at 3.7 µM -8% | [14]; at 11.0 µM 8% | [14]; at 33.0 µM 46% | [14]; at 100.0 µM 62%
